# Measured values as given in PubChem BioAssay AID1159580 (chemical genetic matrix, 2015).
# Values joined by “and” are separate entries in the source; they are usually repeats but may differ in a detail not shown here. Equal entries are not always repeated. Among all 5,500 compounds or so, about 2,000 (36%) were called active. Not shown: some 18% with an inconclusive outcome. Cut-off read from the data, not from the text of the source: active = normalized growth mostly below about 0.91 (no sharp cut-off); inconclusive = no clear call, values can overlap the other calls; inactive = mostly above about 0.92. The list shows a part of the results.
# Experiment: chemical genetic growth profiling, strain panel (AID 1159580);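 note: tested at 20 µM; growth read once vehicle control cultures reached saturation at 30 °C; 1 = growth at the plate median or of vehicle wells; lower values mean less growth of the strain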
# Details: S. cerevisiae deletion strains, growth OD
smiles,measurement,setting,value
C=C[C@@](C)(O)CCC1C(=C)CCC2[C@@](C)(CO)CCC[C@]12C (stereo partly drawn),normalized growth,"locus YAL021C, strain ccr4, stronger effect = lower value",0.994 (inactive)
same,normalized growth,"locus YAL026C, strain drs2, stronger effect = lower value",0.972 (inactive)
same,normalized growth,"locus YAL030W, strain snc1, stronger effect = lower value",1.07 (inactive)
same,normalized growth,"locus YBL061C, strain skt5, stronger effect = lower value",1.06 (inactive)
same,normalized growth,"locus YBR009C, strain hhf1, stronger effect = lower value",0.925 (inactive)
same,normalized growth,"locus YBR021W, strain FUR4, stronger effect = lower value",0.772 (active)
same,normalized growth,"locus YBR023C, strain chs3, stronger effect = lower value",1.02 (inactive)
same,normalized growth,"locus YBR171W, strain sec66, stronger effect = lower value",1.08 (inactive)
same,normalized growth,"locus YBR229C, strain ROT2, stronger effect = lower value",1.06 (inactive)
same,normalized growth,"locus YBR231C, strain swc5, stronger effect = lower value",1.12 [resistant] (active)
same,normalized growth,"locus YBR279W, strain paf1, stronger effect = lower value",0.997 (inactive)
same,normalized growth,"locus YCL011C, strain gbp2, stronger effect = lower value",1.02 (inactive)
same,normalized growth,"locus YCL016C, strain dcc1, stronger effect = lower value",0.974 (inactive)
same,normalized growth,"locus YCL029C, strain bik1, stronger effect = lower value",0.972 (inactive)
same,normalized growth,"locus YCL061C, strain MRC1, stronger effect = lower value",0.963 (inactive)
same,normalized growth,"locus YCL069W, strain vba3, stronger effect = lower value",1.03 (inactive)
same,normalized growth,"locus YCR088W, strain abp1, stronger effect = lower value",1.06 (inactive)
same,normalized growth,"locus YDL005C, strain med2, stronger effect = lower value",1.05 (inactive)
same,normalized growth,"locus YDL035C, strain GPR1, stronger effect = lower value",0.794 (active)
same,normalized growth,"locus YDL040C, strain nat1, stronger effect = lower value",1.08 [resistant] (active)
same,normalized growth,"locus YDL074C, strain BRE1, stronger effect = lower value",0.982 (inactive)
same,normalized growth,"locus YDL101C, strain DUN1, stronger effect = lower value",1.05 (inactive)
same,normalized growth,"locus YDL134C, strain PPH21, stronger effect = lower value",0.979 (inactive)
same,normalized growth,"locus YDL185W, strain tfp1, stronger effect = lower value",1.02 (inactive)
same,normalized growth,"locus YDL192W, strain arf1, stronger effect = lower value",0.989 (inactive)
same,normalized growth,"locus YDR001C, strain nth1, stronger effect = lower value",1.08 [resistant] (active)
same,normalized growth,"locus YDR069C, strain doa4, stronger effect = lower value",1.05 (inactive)
same,normalized growth,"locus YDR101C, strain arx1, stronger effect = lower value",0.915 (active)
same,normalized growth,"locus YDR137W, strain rgp1, stronger effect = lower value",0.758 (active)
same,normalized growth,"locus YDR150W, strain NUM1, stronger effect = lower value",1.09 (inactive)
same,normalized growth,"locus YDR159W, strain sac3, stronger effect = lower value",0.997 (inactive)
same,normalized growth,"locus YDR162C, strain NBP2, stronger effect = lower value",0.84 (inactive)
same,normalized growth,"locus YDR195W, strain ref2",1.25 [resistant] (active)
same,normalized growth,"locus YDR297W, strain sur2, stronger effect = lower value",1.04 (inactive)
same,normalized growth,"locus YDR318W, strain mcm21, stronger effect = lower value",0.99 (inactive)
same,normalized growth,"locus YDR334W, strain swr1, stronger effect = lower value",1.1 [resistant] (active)
same,normalized growth,"locus YDR335W, strain msn5, stronger effect = lower value",0.982 (inactive)
same,normalized growth,"locus YDR388W, stronger effect = lower value",1.02 (inactive)
same,normalized growth,"locus YDR392W, strain spt3, stronger effect = lower value",0.833 (inactive)
same,normalized growth,"locus YDR502C, strain sam2, stronger effect = lower value",0.985 (inactive)
same,normalized growth,"locus YEL003W, strain gim4, stronger effect = lower value",0.948 (inactive)
same,normalized growth,"locus YEL037C, strain rad23, stronger effect = lower value",1.05 (inactive)
same,normalized growth,"locus YEL061C, strain CIN8 (second series), stronger effect = lower value",1.07 (inactive)
same,normalized growth,"locus YEL061C, strain CIN8, stronger effect = lower value",1.07 (inactive)
same,normalized growth,"locus YER015W, strain faa2, stronger effect = lower value",1 (inactive)
same,normalized growth,"locus YER016W, strain bim1, stronger effect = lower value",1.05 (inactive)
same,normalized growth,"locus YER110C, stronger effect = lower value",1.06 (inactive)
same,normalized growth,"locus YER111C, strain swi4, stronger effect = lower value",1.07 (inactive)
same,normalized growth,"locus YER155C, strain BEM2 (second series), stronger effect = lower value",1.22 [resistant] (active)
same,normalized growth,"locus YER155C, strain BEM2, stronger effect = lower value",1.09 [resistant] (active)
same,normalized growth,"locus YER167W, strain BCK2, stronger effect = lower value",1.01 (inactive)
same,normalized growth,"locus YFR010W, strain ubp6, stronger effect = lower value",1.07 (inactive)
same,normalized growth,"locus YGL078C, strain dbp3, stronger effect = lower value",0.871 (active)
same,normalized growth,"locus YGL086W, strain mad1, stronger effect = lower value",1 (inactive)
same,normalized growth,"locus YGL167C, strain pmr1, stronger effect = lower value",1.06 (inactive)
same,normalized growth,"locus YGL173C, strain kem1, stronger effect = lower value",0.913 (inactive)
same,normalized growth,"locus YGL227W, strain vid30, stronger effect = lower value",1.06 (inactive)
same,normalized growth,"locus YGL240W, strain doc1, stronger effect = lower value",0.974 (inactive)
same,normalized growth,"locus YGL248W, strain PDE1, stronger effect = lower value",0.982 (inactive)
same,normalized growth,"locus YGL253W, strain hxk2, stronger effect = lower value",1.02 (inactive)
same,normalized growth,"locus YGR078C, strain PAC10, stronger effect = lower value",1.02 (inactive)
same,normalized growth,"locus YGR135W, strain pre9, stronger effect = lower value",0.992 (inactive)
same,normalized growth,"locus YGR252W, strain gcn5, stronger effect = lower value",0.92 (inactive)
same,normalized growth,"locus YHR013C, strain ard1, stronger effect = lower value",1.11 (inactive)
same,normalized growth,"locus YHR027C, strain rpn1, stronger effect = lower value",1.02 (inactive)
same,normalized growth,"locus YHR030C, strain SLT2, stronger effect = lower value",1.09 [resistant] (active) and 0.872 (inactive)
same,normalized growth,"locus YHR079C, strain IRE1 (second series), stronger effect = lower value",1.05 (inactive)
same,normalized growth,"locus YHR079C, strain IRE1, stronger effect = lower value",0.862 (inactive)
same,normalized growth,"locus YHR094C, strain hxt1, stronger effect = lower value",1.04 (inactive)
same,normalized growth,"locus YHR129C, strain ARP1, stronger effect = lower value",1.05 (inactive)
same,normalized growth,"locus YHR142W, strain chs7, stronger effect = lower value",1.01 (inactive)
same,normalized growth,"locus YHR200W, strain rpn10, stronger effect = lower value",1.02 (inactive)
same,normalized growth,"locus YIL066C, strain RNR3, stronger effect = lower value",0.996 (inactive)
same,normalized growth,"locus YIL073C, strain SPO22, stronger effect = lower value",1.01 (inactive)
same,normalized growth,"locus YIL125W, strain kgd1, stronger effect = lower value",0.973 (inactive)
same,normalized growth,"locus YIR030C, strain dcg1, stronger effect = lower value",1.05 (inactive)
same,normalized growth,"locus YJL092W, strain hpr5, stronger effect = lower value",1.02 (inactive)
same,normalized growth,"locus YJL095W, strain BCK1 (second series), stronger effect = lower value",1.07 (inactive)
same,normalized growth,"locus YJL095W, strain BCK1, stronger effect = lower value",1.02 (inactive) and 0.886 (inactive)
same,normalized growth,"locus YJL115W, strain asf1, stronger effect = lower value",1.07 (inactive)
same,normalized growth,"locus YJL129C, strain trk1, stronger effect = lower value",1.02 (inactive)
same,normalized growth,"locus YJL134W, strain LCB3, stronger effect = lower value",1.07 (inactive)
same,normalized growth,"locus YJL154C, strain vps35, stronger effect = lower value",1.09 [resistant] (active)
same,normalized growth,"locus YJL164C, strain tpk1, stronger effect = lower value",0.963 (inactive)
same,normalized growth,"locus YJL166W, strain qcr8, stronger effect = lower value",0.968 (inactive)
same,normalized growth,"locus YJL168C, strain set2, stronger effect = lower value",1.07 (inactive)
same,normalized growth,"locus YJL187C, strain SWE1 (second series), stronger effect = lower value",0.995 (inactive)
same,normalized growth,"locus YJL187C, strain SWE1, stronger effect = lower value",1.01 (inactive)
